Reference: PubChem BioAssay AID686952 (The Scripps Research Institute Molecular Screening Center, 2013)
In all, about 3,200 compounds went through this assay and about 2,600 (81%) were called active.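 The calls were made as follows: active = activation above the all-compound mean plus 3 SD, ignoring values outside control-based bounds (cut at about 4.8% in these data); inactive = the rest.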 So high a share suggests a set chosen from earlier hits. A selection follows.

assay: apparent activators from fluorescence artefacts, no enzyme – biochemical, fluorescence intensity, high throughput, artefact control for kallikrein-7 zymogen activator project (AID 686952); details: EDANS-DABCYL substrate fluorescence interference, 4 h, at 7 µM, active compounds read high;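 also: value is the 4 h activation minus the activation read at time zero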

Structure (SMILES)	activation
Cc1nc2ccc(N3CCN(C)CC3)cc2nc1C	13.9% (active)
COc1cccc(-c2nc3ccc(N4CCN(C)CC4)cc3[nH]2)c1	65.7% (active)
CCOc1ccc(-c2cc(C)[n+](CCN(CC)CC)c(-c3ccc(OCC)cc3)c2)cc1	37.3% (active)
CCOC(=O)c1c(N)n(CCN2CCOCC2)c2nc3ccccc3nc12	31.4% (active)
